From the supplement of paper PMC11732987, “Enantioselective OTUD7B fragment discovery through chemoproteomics screening and high-throughput optimisation” (Communications Chemistry, 2025)

Key:
Assay in all cases: log2 ratio of Biotin-Ahx-Ub-VS probe labelling (fragment/DMSO); higher = less target engagement (more negative = stronger competition), active = hit call of the paper (q ≤ 0.05, log2 ratio ≤ -1)
Conditions in all cases: compound concentration: 200 uM; treatment time: 3 h
[1] = molecular target: USP34 (UniProt Q70CQ2)
Chain of USP34 (Q70CQ2 whole entry, the tested form may be a part): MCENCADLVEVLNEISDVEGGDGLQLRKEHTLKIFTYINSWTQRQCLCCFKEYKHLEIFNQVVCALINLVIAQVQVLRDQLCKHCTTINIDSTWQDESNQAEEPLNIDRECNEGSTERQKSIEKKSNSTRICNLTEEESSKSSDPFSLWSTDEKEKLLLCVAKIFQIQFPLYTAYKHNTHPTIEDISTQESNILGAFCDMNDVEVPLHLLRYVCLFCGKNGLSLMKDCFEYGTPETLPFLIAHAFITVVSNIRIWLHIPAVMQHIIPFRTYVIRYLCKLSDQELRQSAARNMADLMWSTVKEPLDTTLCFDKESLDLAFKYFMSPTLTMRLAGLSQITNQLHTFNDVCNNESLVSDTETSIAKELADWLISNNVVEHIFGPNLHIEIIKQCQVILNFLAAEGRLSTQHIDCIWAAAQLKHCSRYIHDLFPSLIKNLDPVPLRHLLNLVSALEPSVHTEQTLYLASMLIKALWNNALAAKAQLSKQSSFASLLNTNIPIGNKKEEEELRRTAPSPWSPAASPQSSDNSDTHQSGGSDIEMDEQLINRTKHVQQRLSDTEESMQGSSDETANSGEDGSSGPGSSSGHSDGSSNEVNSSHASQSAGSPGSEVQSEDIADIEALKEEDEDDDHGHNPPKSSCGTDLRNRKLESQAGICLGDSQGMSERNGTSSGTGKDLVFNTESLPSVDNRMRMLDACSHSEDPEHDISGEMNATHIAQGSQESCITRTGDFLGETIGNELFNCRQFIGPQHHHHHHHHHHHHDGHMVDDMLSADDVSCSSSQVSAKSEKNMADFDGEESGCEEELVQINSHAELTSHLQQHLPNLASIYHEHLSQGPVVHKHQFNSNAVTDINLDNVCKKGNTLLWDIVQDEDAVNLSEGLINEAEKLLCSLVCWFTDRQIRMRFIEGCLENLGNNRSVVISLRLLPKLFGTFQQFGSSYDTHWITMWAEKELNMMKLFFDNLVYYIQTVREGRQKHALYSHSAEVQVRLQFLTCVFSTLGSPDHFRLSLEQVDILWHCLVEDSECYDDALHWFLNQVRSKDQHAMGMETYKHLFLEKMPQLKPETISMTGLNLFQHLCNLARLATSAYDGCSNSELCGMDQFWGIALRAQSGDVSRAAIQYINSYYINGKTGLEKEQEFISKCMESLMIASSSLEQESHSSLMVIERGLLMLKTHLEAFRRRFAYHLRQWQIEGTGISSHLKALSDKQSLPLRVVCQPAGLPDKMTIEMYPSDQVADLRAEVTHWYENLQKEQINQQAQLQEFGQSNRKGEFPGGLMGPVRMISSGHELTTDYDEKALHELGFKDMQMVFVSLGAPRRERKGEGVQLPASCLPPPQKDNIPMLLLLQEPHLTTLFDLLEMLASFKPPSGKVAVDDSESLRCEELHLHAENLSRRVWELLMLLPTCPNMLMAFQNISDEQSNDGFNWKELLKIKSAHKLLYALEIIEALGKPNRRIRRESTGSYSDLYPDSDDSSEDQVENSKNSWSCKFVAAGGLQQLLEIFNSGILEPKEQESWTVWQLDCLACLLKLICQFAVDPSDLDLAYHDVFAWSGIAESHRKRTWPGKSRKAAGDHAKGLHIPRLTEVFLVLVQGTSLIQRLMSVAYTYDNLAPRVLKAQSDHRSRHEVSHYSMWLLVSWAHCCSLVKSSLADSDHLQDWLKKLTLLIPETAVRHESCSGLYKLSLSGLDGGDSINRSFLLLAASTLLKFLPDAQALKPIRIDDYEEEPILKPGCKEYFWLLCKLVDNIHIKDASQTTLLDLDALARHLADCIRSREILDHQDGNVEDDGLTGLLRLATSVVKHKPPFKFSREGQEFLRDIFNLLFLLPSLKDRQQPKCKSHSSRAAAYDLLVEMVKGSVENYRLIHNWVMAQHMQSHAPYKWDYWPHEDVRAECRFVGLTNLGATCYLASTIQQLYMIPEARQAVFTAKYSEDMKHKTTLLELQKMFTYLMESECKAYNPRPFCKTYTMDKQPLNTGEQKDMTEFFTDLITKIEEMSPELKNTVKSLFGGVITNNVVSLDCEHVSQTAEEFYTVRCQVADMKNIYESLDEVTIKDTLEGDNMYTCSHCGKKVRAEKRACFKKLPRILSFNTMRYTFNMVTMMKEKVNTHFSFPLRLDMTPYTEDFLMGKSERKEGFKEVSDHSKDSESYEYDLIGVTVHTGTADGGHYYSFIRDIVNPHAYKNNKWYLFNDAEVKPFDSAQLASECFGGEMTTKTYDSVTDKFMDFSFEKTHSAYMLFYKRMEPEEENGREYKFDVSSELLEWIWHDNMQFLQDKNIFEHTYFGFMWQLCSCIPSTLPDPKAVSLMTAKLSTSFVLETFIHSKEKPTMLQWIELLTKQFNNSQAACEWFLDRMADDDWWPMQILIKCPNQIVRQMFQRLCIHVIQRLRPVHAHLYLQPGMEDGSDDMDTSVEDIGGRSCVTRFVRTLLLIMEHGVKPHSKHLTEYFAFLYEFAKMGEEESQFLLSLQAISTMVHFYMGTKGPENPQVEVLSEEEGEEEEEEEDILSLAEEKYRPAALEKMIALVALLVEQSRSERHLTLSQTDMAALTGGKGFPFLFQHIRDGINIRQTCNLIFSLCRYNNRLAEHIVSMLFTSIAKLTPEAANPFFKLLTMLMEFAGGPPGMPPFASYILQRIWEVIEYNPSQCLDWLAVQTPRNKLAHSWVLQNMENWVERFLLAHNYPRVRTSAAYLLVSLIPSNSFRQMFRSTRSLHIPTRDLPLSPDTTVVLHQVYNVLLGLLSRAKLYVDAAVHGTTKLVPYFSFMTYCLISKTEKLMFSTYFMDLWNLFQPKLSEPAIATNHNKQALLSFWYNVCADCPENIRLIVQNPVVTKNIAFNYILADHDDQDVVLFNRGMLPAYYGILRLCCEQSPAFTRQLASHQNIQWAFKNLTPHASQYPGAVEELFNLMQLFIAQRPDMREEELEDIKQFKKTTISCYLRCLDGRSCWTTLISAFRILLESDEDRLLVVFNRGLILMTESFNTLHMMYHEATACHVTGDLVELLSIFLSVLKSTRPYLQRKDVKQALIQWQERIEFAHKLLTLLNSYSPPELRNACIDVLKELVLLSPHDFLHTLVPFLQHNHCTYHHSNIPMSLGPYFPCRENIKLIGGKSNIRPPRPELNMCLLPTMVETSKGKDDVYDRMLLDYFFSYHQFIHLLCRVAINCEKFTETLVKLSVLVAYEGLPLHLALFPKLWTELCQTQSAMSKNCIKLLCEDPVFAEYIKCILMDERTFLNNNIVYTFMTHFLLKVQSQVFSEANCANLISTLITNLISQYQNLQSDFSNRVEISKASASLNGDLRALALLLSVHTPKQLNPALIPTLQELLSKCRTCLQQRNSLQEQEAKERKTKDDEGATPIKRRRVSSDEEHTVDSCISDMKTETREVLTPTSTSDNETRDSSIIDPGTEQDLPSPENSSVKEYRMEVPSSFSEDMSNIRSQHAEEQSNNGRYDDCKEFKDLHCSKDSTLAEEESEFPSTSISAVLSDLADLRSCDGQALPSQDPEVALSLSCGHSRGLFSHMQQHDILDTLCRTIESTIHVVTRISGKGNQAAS
In short: (§1)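 Global-median-normalised Spectronaut label-free quantities were compared by unpaired t-test, and values are average log2 ratios of fragment over vehicle. Only proteins with ≥2 unique peptides were used. HEK293T lysate (495 µg per sample) was treated in triplicate with fragment at 200 µM or vehicle for 3 h and then with Biotin-Ahx-Ub-VS at 0.5 µM final for 1 h. Labelled DUBs were then NeutrAvidin-enriched, digested with LysC and trypsin, and run by diaPASEF LC-MS/MS.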

[2] = molecular target: T1, USP36 (UniProt Q9P275)
T1 sequence (whole entry): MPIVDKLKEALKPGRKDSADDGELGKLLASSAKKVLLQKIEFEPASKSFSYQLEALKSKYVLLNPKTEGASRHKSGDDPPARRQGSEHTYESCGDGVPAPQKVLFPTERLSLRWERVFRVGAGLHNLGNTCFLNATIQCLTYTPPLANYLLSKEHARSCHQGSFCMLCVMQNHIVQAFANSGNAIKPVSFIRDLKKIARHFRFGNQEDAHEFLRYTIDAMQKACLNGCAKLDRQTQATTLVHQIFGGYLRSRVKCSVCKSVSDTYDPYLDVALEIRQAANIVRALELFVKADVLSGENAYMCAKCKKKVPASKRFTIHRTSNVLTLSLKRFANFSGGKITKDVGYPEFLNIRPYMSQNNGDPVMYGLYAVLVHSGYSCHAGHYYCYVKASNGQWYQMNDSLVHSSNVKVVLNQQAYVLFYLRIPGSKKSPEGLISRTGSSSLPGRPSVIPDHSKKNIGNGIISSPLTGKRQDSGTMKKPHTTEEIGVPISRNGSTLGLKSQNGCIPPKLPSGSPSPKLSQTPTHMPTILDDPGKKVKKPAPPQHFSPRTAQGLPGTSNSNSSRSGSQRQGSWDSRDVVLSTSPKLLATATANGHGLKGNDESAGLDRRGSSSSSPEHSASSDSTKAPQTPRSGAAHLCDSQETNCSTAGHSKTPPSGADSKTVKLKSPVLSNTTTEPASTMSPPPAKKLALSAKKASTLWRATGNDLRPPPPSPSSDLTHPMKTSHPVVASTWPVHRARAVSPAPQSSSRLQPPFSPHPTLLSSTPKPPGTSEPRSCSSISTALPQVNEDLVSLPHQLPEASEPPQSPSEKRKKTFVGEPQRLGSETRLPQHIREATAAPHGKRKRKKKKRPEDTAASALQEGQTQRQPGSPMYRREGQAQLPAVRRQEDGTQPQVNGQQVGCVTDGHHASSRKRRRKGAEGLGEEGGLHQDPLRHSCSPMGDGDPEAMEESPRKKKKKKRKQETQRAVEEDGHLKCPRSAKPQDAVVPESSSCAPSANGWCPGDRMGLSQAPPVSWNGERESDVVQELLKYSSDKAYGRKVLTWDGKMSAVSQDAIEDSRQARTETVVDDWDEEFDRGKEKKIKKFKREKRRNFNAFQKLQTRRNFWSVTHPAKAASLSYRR
In short: as §1

[3] = molecular target: T2, USP38 (UniProt Q8NB14)
T2 sequence (whole entry): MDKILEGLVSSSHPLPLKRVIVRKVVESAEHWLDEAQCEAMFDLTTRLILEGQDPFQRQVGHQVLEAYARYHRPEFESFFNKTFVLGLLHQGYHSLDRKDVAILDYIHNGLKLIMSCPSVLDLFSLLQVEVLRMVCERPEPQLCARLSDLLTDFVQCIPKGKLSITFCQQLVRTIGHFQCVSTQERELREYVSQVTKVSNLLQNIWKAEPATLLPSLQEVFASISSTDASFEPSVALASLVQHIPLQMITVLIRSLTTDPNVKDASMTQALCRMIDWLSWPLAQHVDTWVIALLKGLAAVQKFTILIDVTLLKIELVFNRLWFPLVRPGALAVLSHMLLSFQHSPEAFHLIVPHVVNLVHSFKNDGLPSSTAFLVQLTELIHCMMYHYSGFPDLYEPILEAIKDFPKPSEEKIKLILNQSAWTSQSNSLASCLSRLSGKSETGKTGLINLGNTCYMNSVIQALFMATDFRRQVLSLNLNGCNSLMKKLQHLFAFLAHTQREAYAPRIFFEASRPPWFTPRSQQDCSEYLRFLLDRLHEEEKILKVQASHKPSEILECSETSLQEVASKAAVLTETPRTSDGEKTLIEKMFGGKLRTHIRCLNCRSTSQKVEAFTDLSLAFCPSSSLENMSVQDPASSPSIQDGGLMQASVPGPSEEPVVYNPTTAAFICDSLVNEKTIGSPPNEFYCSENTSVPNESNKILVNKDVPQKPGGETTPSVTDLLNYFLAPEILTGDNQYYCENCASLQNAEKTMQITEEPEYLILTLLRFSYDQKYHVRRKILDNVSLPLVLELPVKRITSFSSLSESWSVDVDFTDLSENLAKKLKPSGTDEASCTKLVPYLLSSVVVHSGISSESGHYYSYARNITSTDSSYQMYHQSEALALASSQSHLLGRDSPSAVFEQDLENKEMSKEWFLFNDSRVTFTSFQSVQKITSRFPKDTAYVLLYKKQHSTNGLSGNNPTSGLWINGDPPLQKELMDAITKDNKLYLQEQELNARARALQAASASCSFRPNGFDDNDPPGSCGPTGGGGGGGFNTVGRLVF
In short: as §1

[4] = molecular target: T3, USP39 (UniProt Q53GS9)
T3 sequence (whole entry): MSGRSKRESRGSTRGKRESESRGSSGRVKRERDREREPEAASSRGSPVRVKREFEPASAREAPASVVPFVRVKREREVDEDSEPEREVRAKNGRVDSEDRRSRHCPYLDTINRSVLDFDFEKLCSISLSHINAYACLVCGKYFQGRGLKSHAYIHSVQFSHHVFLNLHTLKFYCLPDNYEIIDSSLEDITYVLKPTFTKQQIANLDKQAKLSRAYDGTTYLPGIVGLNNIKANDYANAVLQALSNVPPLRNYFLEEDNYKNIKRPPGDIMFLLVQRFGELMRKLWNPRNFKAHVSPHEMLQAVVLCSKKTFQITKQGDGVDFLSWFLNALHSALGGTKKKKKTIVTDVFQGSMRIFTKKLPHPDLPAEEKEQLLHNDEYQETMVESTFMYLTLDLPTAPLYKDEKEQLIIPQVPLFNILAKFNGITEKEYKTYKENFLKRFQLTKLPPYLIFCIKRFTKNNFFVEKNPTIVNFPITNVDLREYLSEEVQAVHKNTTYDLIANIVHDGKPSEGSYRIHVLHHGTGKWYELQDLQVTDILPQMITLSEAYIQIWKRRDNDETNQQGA
In short: as §1

[5] = molecular target: T4, USP4 (UniProt Q13107)
T4 sequence (whole entry): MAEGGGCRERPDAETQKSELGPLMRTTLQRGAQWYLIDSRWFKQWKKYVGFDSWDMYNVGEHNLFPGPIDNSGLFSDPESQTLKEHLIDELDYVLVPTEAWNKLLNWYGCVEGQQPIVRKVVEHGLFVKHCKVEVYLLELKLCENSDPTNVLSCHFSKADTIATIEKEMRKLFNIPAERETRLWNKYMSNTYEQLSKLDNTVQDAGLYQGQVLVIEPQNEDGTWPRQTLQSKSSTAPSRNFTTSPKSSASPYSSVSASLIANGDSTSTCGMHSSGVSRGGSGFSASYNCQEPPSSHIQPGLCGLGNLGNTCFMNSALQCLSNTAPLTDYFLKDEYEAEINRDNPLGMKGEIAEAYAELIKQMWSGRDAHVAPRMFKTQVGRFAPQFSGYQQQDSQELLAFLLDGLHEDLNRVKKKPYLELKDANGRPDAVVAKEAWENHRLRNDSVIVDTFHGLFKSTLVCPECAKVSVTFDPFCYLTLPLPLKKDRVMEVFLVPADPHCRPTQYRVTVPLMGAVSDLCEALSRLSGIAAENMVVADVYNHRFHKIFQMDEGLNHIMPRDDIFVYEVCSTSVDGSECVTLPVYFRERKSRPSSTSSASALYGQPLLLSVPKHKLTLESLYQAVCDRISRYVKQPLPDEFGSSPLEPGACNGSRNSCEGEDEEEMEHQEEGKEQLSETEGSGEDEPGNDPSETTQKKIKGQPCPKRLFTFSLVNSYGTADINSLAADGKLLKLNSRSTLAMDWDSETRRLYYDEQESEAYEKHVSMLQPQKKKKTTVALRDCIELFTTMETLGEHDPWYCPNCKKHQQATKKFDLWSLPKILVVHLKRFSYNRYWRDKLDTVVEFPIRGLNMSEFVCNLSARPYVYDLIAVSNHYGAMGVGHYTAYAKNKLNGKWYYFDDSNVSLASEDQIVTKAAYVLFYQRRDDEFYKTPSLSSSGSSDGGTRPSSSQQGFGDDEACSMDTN
In short: as §1

Measured: log2 ratio of Biotin-Ahx-Ub-VS probe labelling

Cc1nc(-c2cccc(NC(=O)CCl)c2)cs1
inactive: [1] -0.392 | [2] 0.0209 | [3] -0.179 | [4] 0.188 | [5] -0.239
